Experimental findings from PMC11024108 are described below.

Assay [1] has as its target Large ribosomal subunit protein eL42 (UniProt P83881). The assay is described as follows: cross-link between two proteins; cross-linking mass spectrometry.
In assay [2] the target is Large ribosomal subunit protein mL53 (UniProt Q96EL3). Described as above.
The target in assay [3] is Large ribosomal subunit protein uL1 (UniProt P62906). Described as above.
The target of assay [4] is Large ribosomal subunit protein uL22 (UniProt Q9CPR4). The assay is described as above.
Assay [5] addresses Complex III assembly factor LYRM7 (UniProt Q5U5X0). The assay is described as follows: cross-linking mass spectrometry.
Assay [6] concerns the target Malate dehydrogenase, mitochondrial (UniProt P40926). The assay is described as follows: cross-linking mass spectrometry.
In assay [7] the target is Elongation factor 1-alpha 1 (UniProt P68104). Description: cross-linking mass spectrometry.
Another assay deals with Histone H2B type 1-C/E/G (UniProt Q6ZWY9). The assay is described as follows: cross-linking mass spectrometry.
In assay [8] the target is Large ribosomal subunit protein uL11 (UniProt P30050). Description: cross-linking mass spectrometry.
Assay [9] deals with Large ribosomal subunit protein uL11m (UniProt Q9Y3B7). The assay is described as follows: cross-linking mass spectrometry.
Assay [10] concerns the target Large ribosomal subunit protein uL5 (UniProt P62913). Description: cross-linking mass spectrometry.
In assay [11] the target is Leucine-rich repeat-containing protein 59 (UniProt Q96AG4). The assay is described as follows: cross-linking mass spectrometry.
Assay [12] has as its target Poly(A) RNA polymerase, mitochondrial (UniProt Q9NVV4). Description: cross-linking mass spectrometry.
In assay [13] the target is Ribosome-binding protein 1 (UniProt Q9P2E9). The assay is described as follows: cross-linking mass spectrometry.
Assay [14] has as its target Small ribosomal subunit protein uS15 (UniProt P62301). The assay is described as follows: cross-linking mass spectrometry.
For assay [15], the target named is Small ribosomal subunit protein eS27 (UniProt Q6ZWU9). Description: cross-link between two proteins; cross-linking mass spectrometry.
The target in assay [16] is MICOS complex subunit MIC60 (UniProt Q16891). The assay is described as above.
The target in assay [17] is Cytochrome c oxidase assembly factor 7 (UniProt Q96BR5). Description: mass-spectrometry hit list; affinity purification or IP with mass spectrometry; cross-linking mass spectrometry.
The target of assay [18] is Mitochondrial fission 1 protein (UniProt Q9CQ92). The assay is described as follows: cross-link between two proteins; cross-linking mass spectrometry.
For assay [19], the target named is Plasma membrane calcium-transporting ATPase 2 (UniProt Q9R0K7). The assay is described as above.
The next assay has as its target Protein piccolo (UniProt Q9QYX7). Described as above.
In assay [20] the target is Ragulator complex protein LAMTOR4 (UniProt Q0VGL1). The assay is described as above.
Assay [21] has as its target Ras-related C3 botulinum toxin substrate 1 (UniProt P63000). The description is as above.
The target in assay [22] is Small ribosomal subunit protein RACK1 (UniProt P68040). Described as above.
The target in assay [23] is Small ribosomal subunit protein eS19 (UniProt Q9CZX8). The assay is described as above.
For assay [24], the target named is Small ribosomal subunit protein eS4, X isoform (UniProt P62701). The assay is described as above.
In assay [25] the target is Small ribosomal subunit protein uS19 (UniProt P62841). The assay is described as above.
The target of assay [26] is Small ribosomal subunit protein uS4 (UniProt Q6ZWN5). Described as above.
In another assay the target is Syntaxin-1B (UniProt P61264). The assay is described as above.
The target of another assay is Tubulin alpha-1C chain (UniProt Q9BQE3). The assay is described as above.
A further assay deals with Tubulin beta-2A chain (UniProt Q7TMM9). Described as above.
Assay [27] deals with Ubiquitin-like FUBI-ribosomal protein eS30 fusion protein (UniProt P62861). The description is as above.
Assay [28] deals with Ubiquitin-ribosomal protein eS31 fusion protein (UniProt P62979). The assay is described as above.
The target in assay [29] is cAMP-dependent protein kinase catalytic subunit beta (UniProt P68181). The assay is described as above.
In assay [30] the target is cAMP-dependent protein kinase type II-beta regulatory subunit (UniProt P31324). The description is as above.
Chain of cAMP-dependent protein kinase type II-beta regulatory subunit (P31324 whole entry): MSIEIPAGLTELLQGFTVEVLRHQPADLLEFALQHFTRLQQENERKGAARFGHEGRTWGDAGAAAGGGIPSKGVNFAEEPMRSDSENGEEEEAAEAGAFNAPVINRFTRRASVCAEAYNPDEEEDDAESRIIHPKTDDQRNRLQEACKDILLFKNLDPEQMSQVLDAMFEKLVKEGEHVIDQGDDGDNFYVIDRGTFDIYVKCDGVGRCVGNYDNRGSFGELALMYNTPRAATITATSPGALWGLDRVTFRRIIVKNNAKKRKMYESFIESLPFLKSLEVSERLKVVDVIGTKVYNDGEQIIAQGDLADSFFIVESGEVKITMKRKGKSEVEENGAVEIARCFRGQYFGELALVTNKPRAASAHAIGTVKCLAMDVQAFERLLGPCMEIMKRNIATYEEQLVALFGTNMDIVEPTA

Chain of Tubulin alpha-1A chain, P68369 (P68369 whole entry): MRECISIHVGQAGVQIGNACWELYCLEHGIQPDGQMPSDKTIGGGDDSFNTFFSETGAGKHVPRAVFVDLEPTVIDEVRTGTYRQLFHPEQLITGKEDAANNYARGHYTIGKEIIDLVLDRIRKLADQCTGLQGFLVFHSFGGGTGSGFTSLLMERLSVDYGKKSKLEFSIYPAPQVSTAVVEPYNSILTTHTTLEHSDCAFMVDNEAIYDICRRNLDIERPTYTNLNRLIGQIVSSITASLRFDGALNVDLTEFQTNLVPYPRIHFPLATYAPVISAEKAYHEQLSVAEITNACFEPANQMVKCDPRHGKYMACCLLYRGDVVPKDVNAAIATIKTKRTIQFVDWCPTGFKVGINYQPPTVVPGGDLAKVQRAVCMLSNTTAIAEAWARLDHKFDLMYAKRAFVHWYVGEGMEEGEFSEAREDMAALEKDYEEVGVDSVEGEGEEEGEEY
Chain of Syntaxin-1B (P61264 whole entry): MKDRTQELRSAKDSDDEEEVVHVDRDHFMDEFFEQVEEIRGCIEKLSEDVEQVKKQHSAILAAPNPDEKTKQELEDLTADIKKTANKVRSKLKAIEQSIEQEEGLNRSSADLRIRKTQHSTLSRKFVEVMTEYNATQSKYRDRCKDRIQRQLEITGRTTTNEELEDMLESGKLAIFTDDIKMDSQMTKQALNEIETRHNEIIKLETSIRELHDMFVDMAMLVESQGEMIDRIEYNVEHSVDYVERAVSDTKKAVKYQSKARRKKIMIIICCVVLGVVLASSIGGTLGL
Chain of Mitochondrial fission 1 protein (Q9CQ92 whole entry): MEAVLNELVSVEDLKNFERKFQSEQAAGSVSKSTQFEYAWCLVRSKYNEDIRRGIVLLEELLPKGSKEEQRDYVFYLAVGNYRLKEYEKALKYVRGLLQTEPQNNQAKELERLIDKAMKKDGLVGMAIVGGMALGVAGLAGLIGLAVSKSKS
Chain of Ras-related protein Rab-14, Q91V41 (Q91V41 whole entry): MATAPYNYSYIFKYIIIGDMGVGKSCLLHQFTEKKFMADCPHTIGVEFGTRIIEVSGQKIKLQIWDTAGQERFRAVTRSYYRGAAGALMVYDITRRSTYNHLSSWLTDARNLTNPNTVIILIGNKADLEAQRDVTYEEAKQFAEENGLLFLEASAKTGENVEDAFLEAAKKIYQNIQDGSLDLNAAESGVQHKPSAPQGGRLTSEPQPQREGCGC
Chain of Dynein light chain 2, cytoplasmic, Q9D0M5 (Q9D0M5 whole entry): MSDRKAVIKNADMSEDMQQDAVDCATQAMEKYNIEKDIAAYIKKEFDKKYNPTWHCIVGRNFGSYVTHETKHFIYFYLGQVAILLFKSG
Chain of Syntaxin-1A, O35526 (O35526 whole entry): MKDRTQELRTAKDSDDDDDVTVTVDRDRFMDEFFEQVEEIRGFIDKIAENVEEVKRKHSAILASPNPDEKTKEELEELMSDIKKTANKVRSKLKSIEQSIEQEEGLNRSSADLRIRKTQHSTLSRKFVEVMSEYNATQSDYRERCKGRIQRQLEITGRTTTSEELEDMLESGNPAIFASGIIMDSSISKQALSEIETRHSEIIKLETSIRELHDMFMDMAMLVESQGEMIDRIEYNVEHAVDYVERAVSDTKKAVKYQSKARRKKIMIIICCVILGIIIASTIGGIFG
Chain of Tubulin beta-2A chain (Q7TMM9 whole entry, the tested form may be a part): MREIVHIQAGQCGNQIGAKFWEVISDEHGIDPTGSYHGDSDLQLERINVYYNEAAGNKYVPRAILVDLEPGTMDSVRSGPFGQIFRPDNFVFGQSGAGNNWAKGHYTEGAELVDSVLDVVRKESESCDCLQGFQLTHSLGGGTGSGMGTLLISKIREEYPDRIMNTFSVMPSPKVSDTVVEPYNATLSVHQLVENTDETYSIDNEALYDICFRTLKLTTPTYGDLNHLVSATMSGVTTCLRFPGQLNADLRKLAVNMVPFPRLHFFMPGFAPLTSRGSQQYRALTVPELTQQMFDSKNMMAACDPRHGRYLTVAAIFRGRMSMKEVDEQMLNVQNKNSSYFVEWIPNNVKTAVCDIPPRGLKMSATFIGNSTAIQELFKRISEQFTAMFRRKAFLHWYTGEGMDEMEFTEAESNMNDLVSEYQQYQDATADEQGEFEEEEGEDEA
Chain of Plasma membrane calcium-transporting ATPase 2 (Q9R0K7 whole entry): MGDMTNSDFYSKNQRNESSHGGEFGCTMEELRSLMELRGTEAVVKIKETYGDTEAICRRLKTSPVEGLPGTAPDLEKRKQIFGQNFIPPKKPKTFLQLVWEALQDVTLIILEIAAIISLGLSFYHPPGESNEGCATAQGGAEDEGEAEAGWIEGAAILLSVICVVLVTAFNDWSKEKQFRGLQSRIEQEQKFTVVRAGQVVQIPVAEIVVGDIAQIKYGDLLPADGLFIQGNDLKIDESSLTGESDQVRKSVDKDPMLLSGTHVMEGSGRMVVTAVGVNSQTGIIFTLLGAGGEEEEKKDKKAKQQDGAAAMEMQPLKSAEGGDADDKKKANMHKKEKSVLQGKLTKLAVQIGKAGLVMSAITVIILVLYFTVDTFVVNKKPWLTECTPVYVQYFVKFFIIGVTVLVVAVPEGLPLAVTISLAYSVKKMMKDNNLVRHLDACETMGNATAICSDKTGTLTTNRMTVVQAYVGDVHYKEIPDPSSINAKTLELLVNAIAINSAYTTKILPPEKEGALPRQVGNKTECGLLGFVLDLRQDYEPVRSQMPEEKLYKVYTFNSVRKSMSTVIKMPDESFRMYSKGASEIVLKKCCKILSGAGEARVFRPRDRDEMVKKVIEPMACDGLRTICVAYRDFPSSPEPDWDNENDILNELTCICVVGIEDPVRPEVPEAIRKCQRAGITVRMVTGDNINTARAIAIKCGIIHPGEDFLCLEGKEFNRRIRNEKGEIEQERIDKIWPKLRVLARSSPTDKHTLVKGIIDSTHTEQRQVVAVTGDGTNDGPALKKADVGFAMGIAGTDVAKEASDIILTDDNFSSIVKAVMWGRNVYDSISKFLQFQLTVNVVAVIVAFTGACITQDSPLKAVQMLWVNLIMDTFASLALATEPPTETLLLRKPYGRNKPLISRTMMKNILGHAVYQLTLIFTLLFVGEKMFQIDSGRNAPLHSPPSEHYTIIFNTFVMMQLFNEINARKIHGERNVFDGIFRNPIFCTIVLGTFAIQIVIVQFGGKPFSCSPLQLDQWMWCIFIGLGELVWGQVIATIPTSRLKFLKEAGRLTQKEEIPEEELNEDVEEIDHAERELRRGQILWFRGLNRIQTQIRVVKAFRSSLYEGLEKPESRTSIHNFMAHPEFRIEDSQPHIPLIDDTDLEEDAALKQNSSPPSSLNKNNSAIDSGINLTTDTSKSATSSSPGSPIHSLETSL
Chain of cAMP-dependent protein kinase type II-alpha regulatory subunit, P12367 (P12367 whole entry): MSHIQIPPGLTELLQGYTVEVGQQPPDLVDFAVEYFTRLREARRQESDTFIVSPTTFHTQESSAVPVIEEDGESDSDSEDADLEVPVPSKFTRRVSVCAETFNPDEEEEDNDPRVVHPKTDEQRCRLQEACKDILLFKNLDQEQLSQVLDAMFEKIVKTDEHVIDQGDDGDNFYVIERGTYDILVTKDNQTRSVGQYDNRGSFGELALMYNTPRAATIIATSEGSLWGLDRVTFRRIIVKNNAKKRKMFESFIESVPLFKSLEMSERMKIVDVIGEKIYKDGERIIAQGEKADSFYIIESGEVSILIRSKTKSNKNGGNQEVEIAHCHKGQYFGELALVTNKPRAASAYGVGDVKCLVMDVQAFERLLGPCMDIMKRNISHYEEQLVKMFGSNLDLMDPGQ

Regarding “Large ribosomal subunit protein uL5, P62913”, the “listed as a hit” value in assay [1] was “yes”.
Regarding “Large ribosomal subunit protein uL10m, Q7Z7H8”, in assay [2], the “listed as a hit” value is reported as “yes”.
Regarding “Small ribosomal subunit protein eS1, P61247”, the “listed as a hit” value in assay [3] is “yes”.
“Large ribosomal subunit protein eL31, P62900”: the “listed as a hit” value in assay [4] is on record as “yes”.
Regarding “Acyl carrier protein, mitochondrial, O14561”, the “listed as a hit” value in [5] and in assay [6] was “yes” in each case.
For Actin, cytoplasmic 2, P63261, the “listed as a hit” value in [7] is “yes”.
In the case of Histone H3.3, P84244, in the assay with Histone H2B type 1-C/E/G, the “listed as a hit” value was “yes”.
For the substance Elongation factor 2, P13639, the “listed as a hit” value in assay [8] is “yes”.
Turning to “Large ribosomal subunit protein mL53, Q96EL3”, the “listed as a hit” value in [9] is “yes”.
In the case of “Small ribosomal subunit protein uS19, P62841”, the “listed as a hit” value in [10] was “yes”.
“Large ribosomal subunit protein uL2, P62917”: in assay [11], the “listed as a hit” value is given as “yes”.
For the substance “Leucine-rich PPR motif-containing protein, mitochondrial, P42704”, the “listed as a hit” value in assay [12] was “yes”.
“Large ribosomal subunit protein uL1, P62906”: the “listed as a hit” value in assay [13] is given as “yes”.
For “Small ribosomal subunit protein eS7, P62082”, the “listed as a hit” value in [14] and in assay [15] was “yes” each time.
Turning to “Adenylate kinase 2, mitochondrial, P54819”, the “listed as a hit” value in assay [16] and in assay [17] was “yes” throughout.
Turning to Ras-related protein Rab-14, Q91V41, in [18], the “listed as a hit” value was “yes”.
As to P62204, the “listed as a hit” value in [19] is recorded as “yes”.
Consider “Dynein light chain 2, cytoplasmic, Q9D0M5”, for which the “listed as a hit” value with Protein piccolo is listed as “yes”.
As to “Ragulator complex protein LAMTOR5, O43504”, in assay [20], the “listed as a hit” value was “yes”.
Turning to “Ras-related C3 botulinum toxin substrate 3, P60763”, in [21], the “listed as a hit” value is on record as “yes”.
Take “Small ribosomal subunit protein uS3, P62908”: the “listed as a hit” value in assay [22] is “yes”.
For the substance “Small ribosomal subunit protein uS9, P14131”, the “listed as a hit” value in assay [23] was “yes”.
“Small ribosomal subunit protein uS4, P46781”: the “listed as a hit” value in [24] is “yes”.
With “Small ribosomal subunit protein uS13, P62269”, in [25], the “listed as a hit” value is listed as “yes”.
In the case of “Small ribosomal subunit protein uS5, P25444”, in assay [26], the “listed as a hit” value is on record as “yes”.
Still for that read-out and setting: with “Small ribosomal subunit protein eS4, P62702” the entry was “yes”.
Turning to Syntaxin-1A, O35526, in the assay with Syntaxin-1B, the “listed as a hit” value was “yes”.
Regarding L-lactate dehydrogenase A chain, P00338, in the assay with Tubulin alpha-1C chain, the “listed as a hit” value is given as “yes”.
For the substance Tubulin alpha-1A chain, P68369, in the assay with Tubulin beta-2A chain, the “listed as a hit” value is “yes”.
Turning to “Small ribosomal subunit protein uS3, P23396”, the “listed as a hit” value in [27] is reported as “yes”.
In the case of “Small ribosomal subunit protein uS15, P62277”, in assay [28], the “listed as a hit” value is given as “yes”.
Consider “Small ribosomal subunit protein eS7, P62081”, for which, in assay [28], the “listed as a hit” value is “yes”.
Turning to “cAMP-dependent protein kinase catalytic subunit alpha, P05132”, in [29], the “listed as a hit” value is on record as “yes”.
“cAMP-dependent protein kinase type II-alpha regulatory subunit, P12367”: the “listed as a hit” value in assay [30] is “yes”.
